Results from PubChem BioAssay (NCATS).
“And” between values parts separate entries of the source, which are not always exact repeats. Identical values can stand only once. Records with an inconclusive call do not appear. The source made the active and inactive calls. Unless noted, calls come from the whole dose curve; as a rule, active = well fitted curve in the direction sought with a large enough effect; inconclusive = small, poorly fitted or top-dose-only effect, or another doubt; inactive = no such curve, though single readings can be large; an effect the other way counts as inactive or inconclusive.

Legend:
[1] = molecular target: Cellular tumor antigen p53 (Homo sapiens) (UniProt P04637); assay: Primary qHTS for small molecule compounds that upregulate eGFP-tagged delta133p53alpha (in N-terminal) cells. (AID 2060322); conditions: NCI-H358 eGFP-delta133p53alpha fluorescence, 24 h; activation: active compounds read high;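 note: cells pre-induced with doxycycline then dosed without doxycycline; series mostly up to about 56 µM; 0% = DMSO vehicle and 100% = reference activator; nearly all actives have a fitted effect of over 75% in size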
Sequence of Cellular tumor antigen p53 (Homo sapiens) (P04637 whole entry, looked up): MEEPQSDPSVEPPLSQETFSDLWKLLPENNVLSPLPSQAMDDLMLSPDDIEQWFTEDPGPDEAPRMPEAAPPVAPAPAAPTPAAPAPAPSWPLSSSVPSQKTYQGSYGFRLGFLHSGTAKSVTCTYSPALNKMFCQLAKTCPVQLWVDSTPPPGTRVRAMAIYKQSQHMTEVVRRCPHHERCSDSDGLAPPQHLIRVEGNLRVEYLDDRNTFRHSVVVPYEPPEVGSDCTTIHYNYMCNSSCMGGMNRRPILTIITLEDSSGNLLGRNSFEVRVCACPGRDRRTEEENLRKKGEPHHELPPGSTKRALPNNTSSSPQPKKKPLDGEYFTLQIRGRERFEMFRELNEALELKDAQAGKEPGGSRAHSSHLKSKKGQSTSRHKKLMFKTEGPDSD
Method in brief: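 NCI-H358 cells pre-induced 24 h with 10 ng/ml doxycycline for eGFP-delta133p53alpha, plated dox-free and exposed 24 h at 37C to titrated compounds. Fixed, Hoechst-stained; gated GFP peak intensity by laser scanning cytometry, normalized to DMSO (0%) and 57.5 uM 5-azacytidine (100%).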

[2] = molecular target: Cellular tumor antigen p53 (Homo sapiens) (UniProt P04637); assay: Primary qHTS for small molecule compounds that upregulate eGFP-tagged delta133p53alpha (in C-terminal) cells. (AID 2060324);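 note: 0% = DMSO wells and 100% = 57.5 µM 5-azacytidine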
Method in brief: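 Readout: filtered GFP peak intensity of gated cells (laser scanning cytometer), normalized plate-wise to intraplate controls, DMSO wells = 0% activity. Cells: NCI-H358 D133p53a-eGFP, dox 100 ng/ml 24 h beforehand, then compound 24 h, 37 °C.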

[3] = molecular target: Aldehyde dehydrogenase, mitochondrial (Homo sapiens) (UniProt P05091); assay: qHTS for Inhibitors of the Aldehyde Dehydrogenase Family (ALDH2) Validation screens (AID 2061302; active = well fitted inhibition curve with a large enough effect; title and protocol of this record describe different tests;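 note: plate controls were DMSO vehicle for no effect and maximal DPI positive control response for full effect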)
[4] = molecular target: Retinaldehyde dehydrogenase 3 (Homo sapiens) (UniProt P47895); assay: qHTS for Inhibitors of the Aldehyde Dehydrogenase Family (ALDH1A3) Validation screen (AID 2061312); note: % is set by controls: 0 for no effect and ±100 for the full control effect; nearly all actives have a fitted effect of over 45% in size
[5] = molecular target: Aldehyde dehydrogenase, mitochondrial (Homo sapiens) (UniProt P05091); assay: qHTS for Inhibitors of the Aldehyde Dehydrogenase Family (ALDH2) Primary screen (AID 2061308);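 note: plate controls were vehicle for no effect and reference inhibitor for full effect; nearly all actives have a fitted effect of over 55% in size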
[6] = molecular target: Retinaldehyde dehydrogenase 3 (Homo sapiens) (UniProt P47895); assay: qHTS for Inhibitors of the Aldehyde Dehydrogenase Family (ALDH1A3) Primary screen (AID 2061315);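 note: plate controls were DMSO vehicle for no effect and reference inhibitor for full effect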
[7] = BET inhibitor-based combinations targeting novel dependencies in MECOM-rearranged (r) AML: SET-2 cell line (AID 2202231); conditions: SET-2 AML cells viability, CellTiter-Glo luminescence, 48 h; viability: active compounds read low, series mostly up to about 46 µM;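 note: plate controls were DMSO treated cells for no effect and wells without cells for full effect; nearly all actives have a fitted effect of over 35% in size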
Method in brief: (§1)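 AML cell lines seeded at 500 cells/well, treated with 11-point dose curves for 48 h. Viability by CellTiter-Glo luminescence, normalised to DMSO and empty wells; activity expressed as AUC and per-cell-line Z-transformed AUC.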

[8] = BET inhibitor-based combinations targeting novel dependencies in MECOM-rearranged (r) AML: MV-4-11 cell line (AID 2202233);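 note: plate controls were DMSO for no effect and blank wells for full effect; nearly all actives have a fitted effect of over 45% in size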
Method in brief: (§2)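 Cells at 500/well were exposed for 48 hr to MIPE v5.0 drugs as 11-point dose curves. Viability was read by CellTiter-Glo luminescence and normalized to DMSO and empty-well controls. Activity was expressed as AUC and per-cell-line Z-AUC.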

[9] = BET inhibitor-based combinations targeting novel dependencies in MECOM-rearranged (r) AML: HNT-34 cell line (AID 2202234);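 note: plate controls were vehicle wells for no effect and cell-free wells for full effect; nearly all actives have a fitted effect of over 35% in size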
Method in brief: as §2

[10] = BET inhibitor-based combinations targeting novel dependencies in MECOM-rearranged (r) AML: UCSD-AML1 cell line (AID 2202235);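 note: series mostly up to about 46 µM; plate controls were DMSO vehicle wells for no effect and blank wells for full effect; nearly all actives have a fitted effect of over 40% in size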
Method in brief: as §2

[11] = BET inhibitor-based combinations targeting novel dependencies in MECOM-rearranged (r) AML: AML-191 cell line (AID 2202236;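 note: plate controls were vehicle wells for no effect and wells without cells for full effect; nearly all actives have a fitted effect of over 35% in size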)
Method in brief: as §1

[12] = BET inhibitor-based combinations targeting novel dependencies in MECOM-rearranged (r) AML: AML-194 cell line (AID 2202237;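 note: plate controls were vehicle wells for no effect and wells without cells for full effect; nearly all actives have a fitted effect of over 40% in size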)
Method in brief: as §1

Cc1nc(N=Nc2ccc(C(=O)O)cc2)c(COP(=O)(O)O)c(C=O)c1O
inactive: activation [1] -2.63% | Potency [2] | Potency [3] | Potency [4]

CC(C)(C(=O)O)c1ccc(C(O)CCCN2CCC(C(O)(c3ccccc3)c3ccccc3)CC2)cc1 (stereo not given)
inactive: activation [1] 1.67% and -7.64% and -17.3% | Potency [2] | Potency [3] | Potency [5] | Potency [4] | Potency [6]

CC(C)(Sc1ccc(CCN(CCCCC2CCCCC2)C(=O)NC2CCCCC2)cc1)C(=O)O
inactive: activation [1] 26.5% and 1.67% and -32.7% | Potency [2] | Potency [3] | Potency [5] | Potency [4] | Potency [6] | viability [7] 118% | Potency [8] | Potency [9] | Potency [10] | Potency [11] | Potency [12]

O=C(CCNNC(=O)c1ccncc1)NCc1ccccc1
inactive: activation [1] -11.9% and -31.2% | Potency [2] | Potency [3] | Potency [4]

CCCCc1ncc(/C=C(\Cc2cccs2)C(=O)O)n1Cc1ccc(C(=O)O)cc1
inactive: activation [1] -19.8% and -8.36% and -2.86% | Potency [2] | Potency [3] | Potency [5] | Potency [6]

O=c1ccn([C@@H]2O[C@H](COP(=O)(O)OP(=O)(O)O)[C@@H](O)[C@H]2O)c(=O)[nH]1
inactive: activation [1] -29.5% | Potency [2] | Potency [3] | Potency [4]

CN(C)CCC(c1ccccc1)c1ccccn1 (stereo not given)
inactive: activation [1] -2.82% and -9.55% and -25.6% | Potency [2] | Potency [3] | Potency [5] | Potency [4] | Potency [6]

CC(C)(C)c1ccc(/C=C/C(=O)Nc2ccc3c(c2)OCCO3)cc1
inactive: activation [1] -15.3% | Potency [2] | Potency [3] | Potency [4]

NC/C=C/C(=O)O
inactive: activation [1] 18.6% and -17.5% | Potency [2] | Potency [3] | Potency [4]

COCCCC/C(=N\OCCN)c1ccc(C(F)(F)F)cc1
inactive: activation [1] -6.69% and 3.07% | Potency [2] | Potency [3] | Potency [4]

O=C(O)c1cccnc1C(=O)O
inactive: activation [1] -17.2% | Potency [2] | Potency [3] | Potency [4]

O=C(O)c1ccccc1Nc1ccccc1
inactive: activation [1] -8.85% | Potency [2] | Potency [3] | Potency [4]

COC(=O)[C@@H]1[C@H]2C[C@H]3c4[nH]c5ccccc5c4CCN3C[C@@H]2CC[C@@H]1O
inactive: activation [1] -9.53% and 22.3% | Potency [2] | Potency [3] | Potency [5] | Potency [6] | viability [7] 106% | Potency [9] | Potency [11] | Potency [12]
